# Measured values taken from PubChem BioAssay AID1211 (NMMLSC, 2008).
# Active and inactive are the calls of the source. The rule behind the calls is not given here.
# Target: Estrogen receptor (Homo sapiens) (UniProt P03372)
# Test: ERalpha ligand binders by competition, primary screen, cell-based, Cos7 ERalpha-GFP, flow cytometry (AID 1211);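 note: 0% = DMSO vehicle wells and 100% = no E2-Alexa633 signal left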
# Conditions: fluorescent ligand competition, stronger effect = higher value
# Chain of Estrogen receptor (Homo sapiens) (P03372 whole entry, looked up): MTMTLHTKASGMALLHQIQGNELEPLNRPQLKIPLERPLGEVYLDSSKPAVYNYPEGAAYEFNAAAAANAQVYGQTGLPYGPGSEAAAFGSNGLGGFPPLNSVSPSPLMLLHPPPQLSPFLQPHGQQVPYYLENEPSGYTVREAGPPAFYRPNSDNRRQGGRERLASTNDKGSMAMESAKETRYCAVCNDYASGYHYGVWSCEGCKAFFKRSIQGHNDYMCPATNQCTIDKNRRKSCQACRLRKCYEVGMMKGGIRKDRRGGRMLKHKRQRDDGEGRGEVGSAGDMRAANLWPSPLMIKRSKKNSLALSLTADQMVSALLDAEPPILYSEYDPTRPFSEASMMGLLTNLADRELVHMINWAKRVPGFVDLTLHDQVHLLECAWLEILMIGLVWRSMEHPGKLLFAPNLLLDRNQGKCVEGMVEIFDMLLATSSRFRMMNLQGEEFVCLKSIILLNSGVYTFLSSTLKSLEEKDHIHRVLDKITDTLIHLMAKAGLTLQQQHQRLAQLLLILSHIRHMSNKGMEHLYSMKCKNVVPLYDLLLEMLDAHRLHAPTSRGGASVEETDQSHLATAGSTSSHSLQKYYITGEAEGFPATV
Structure (SMILES),inhibition of ligand binding (at 10 µM),"inhibition of ligand binding (binding inhibition, at 0.1 µM) [%]"
N=c1c(C(=O)NCc2ccc(F)cc2)cc2c(=O)n3ccccc3nc2n1Cc1cccnc1,44% (inactive),26
Cc1ccc(-c2nn(-c3ccccc3)cc2/C=N/NC(=O)c2ccc(Br)o2)cc1,42% (inactive),49
Cc1nnc(N/N=C/c2ccc(O)c([N+](=O)[O-])c2)[nH]c1=O,32% (inactive),20
O=C(Nc1cccc2cccc(NC(=O)c3ccco3)c12)c1ccco1,54% (inactive),46
Oc1ccc(-c2cn3c(n2)SCC3)cc1,37% (inactive),22
COc1cc(CCC(=O)OCC(=O)Nc2ncc(Cl)cc2Cl)cc(OC)c1OC,3% (inactive),27
COc1cc2cc(C(c3nnnn3C3CCCC3)N3CCc4ccccc43)c(=O)[nH]c2cc1OC (configuration not stated),36% (inactive),56
Cc1cccn2c(=O)c3cc(C(=O)O)n(C)c3nc12,33% (inactive),17
Cc1cc(-c2nnc3sc(-c4ccc(Cl)cc4Cl)nn23)n[nH]1,27% (inactive),53
CCOc1ccc(N=C2NC(=O)S/C2=C\c2ccc(OC)cc2)cc1,39% (inactive),26
Cn1c(C(=O)Nc2ccc3c(c2)OCO3)cc2c(=O)n(C)c3ccccc3c21,26% (inactive),15
CCN(CC)c1ccc(-c2nn3c(-c4ccccc4OC)nnc3s2)cc1,40% (inactive),25
Oc1ccc(-c2cn3cc(C(F)(F)F)ccc3n2)cc1,29% (inactive),7
CCCC1Nc2ccc(C(=O)O)cc2C2C=CCC12 (configuration not stated),22% (inactive),64
C/C(N)=C(/C#N)C(=O)CSc1nnc(Nc2ccccc2C)s1,48% (inactive),18
CCN(CC)CCCNC(=O)c1nn(-c2ccccc2OC)c(=O)c2ccccc12,39% (inactive),62
Cc1nnc(NC(=O)Cc2cccs2)s1,44% (inactive),42
COC(=O)c1cnn2c(C(F)(F)F)cc(-c3ccco3)nc12,0% (inactive),32
Cc1ccc(S(=O)(=O)Cc2ccc(C(=O)N3CCN(Cc4ccccc4)CC3)o2)cc1,25% (inactive),9
Cc1ccc(S(=O)(=O)Cc2ccc(C(=O)N3CCc4ccccc4C3)o2)cc1,54% (inactive),57
Cc1ccc(-n2c(SCC(=O)NNC(=S)Nc3ccccc3)nc3ccccc3c2=O)cc1,37% (inactive),44

Structure (SMILES),inhibition of ligand binding (at 10 µM),"inhibition of ligand binding (binding inhibition, at 0.1 µM) [%]"
COc1ccc(-c2cn3c(C)c(C(=O)Nc4ccncc4)sc3n2)cc1,28% (inactive),3
CSc1nc2c(c(=O)[nH]1)C(c1cccs1)C1=C(CCCC1=O)N2 (configuration not stated),28% (inactive),30
Cc1ccccc1NC(=O)CSc1nnc(-c2ccco2)c(-c2ccco2)n1,47% (active),66
O=C(Cc1cccs1)Nc1ccc(S(=O)(=O)N2CCCCC2)cc1,32% (inactive),22
CC(O)C1CCC2C3CC[C@H]4CC(O)CCC4(C)C3CC3(OCCO3)C12C (some centres not stated),33% (inactive),1
CCc1oc2c(C)c(O)ccc2c(=O)c1-c1ccc2ccccc2n1,14% (inactive),54
O=C(O)C1CSC(c2coc3ccccc3c2=O)N1 (configuration not stated),6% (inactive),47
C[C@]12CC[C@@H]3c4ccc(O)cc4[C@@H](O)C[C@H]3[C@@H]1CC[C@@H]2O,64% (active),78
COc1cc(C(=O)Nc2nnc(-c3sccc3C)s2)cc(OC)c1OC,2% (active),75
Cc1ccc(-c2cc(C(=O)NCc3ccco3)c3ccccc3n2)o1,60% (inactive),58
COc1cc(C2CC(=O)c3c(ccc4ccccc34)N2)ccc1O (configuration not stated),0% (inactive),12
O=S(=O)(NCc1csc(-c2cccnc2)n1)c1cccs1,22% (inactive),5
CSc1ccc(S(=O)(=O)Nc2cccc(F)c2)cc1,45% (inactive),54
COc1ccc2[nH]c3nc(SCc4nnc(-c5ccc(C)cc5)o4)nnc3c2c1,64% (inactive),3
CN(C)CC(=O)N1c2ccccc2CCc2ccc(NC(=O)c3ccc(N)cc3)cc21,44% (inactive),41
Cc1cc(-c2nn3c(-c4ccccc4)nnc3s2)c2ccccc2n1,23% (inactive),24
CCOC(=O)CN1C(c2ccc(O)cc2)Nc2ccc(Br)cc2C1c1ccccc1 (configuration not stated),24% (inactive),11
Cc1ccc2c(Cl)cc(Cl)c(OCC(=O)NCc3ccco3)c2n1,21% (inactive),18
O=c1cc(-c2ccc(O)c(O)c2)oc2c(C3O[C@H](CO)[C@@H](O)[C@H](O)[C@H]3O)c(O)cc(O)c12 (some centres not stated),28% (inactive),27
Cc1cc(-c2ccccc2)nc2cc(C(N)=O)nn12,42% (inactive),5
CCOC(=O)c1ccc(NC(=O)CSc2nc(C)cc(=O)[nH]2)cc1,49% (inactive),21

Structure (SMILES),inhibition of ligand binding (at 10 µM),"inhibition of ligand binding (binding inhibition, at 0.1 µM) [%]"
C1CCC(c2nn3c(-c4n[nH]c5c4CCC5)nnc3s2)CC1,20% (inactive),5
Cc1nn(-c2ccccc2)c(Cl)c1/C=N/Nc1ccc(S(=O)(=O)Nc2ccccc2C(=O)O)cc1[N+](=O)[O-],38% (inactive),12
c1coc(-c2nnc3sc(Cc4cccs4)nn23)c1,24% (inactive),14
Cc1ccc(NC(=O)CSc2nc3ccccc3c3nc4ccccc4n23)cc1,60% (inactive),27
Cc1cc(O)ccc1C1(c2ccc(O)cc2C)OC(=O)c2ccccc21,28% (inactive),64
CC(=O)c1ccc(NC(=S)N2CCCC(CO)C2)cc1 (configuration not stated),13% (inactive),1
COc1ccc(C2CC(c3ccccc3)=NN2c2ccc(N)cc2)cc1 (configuration not stated),19% (inactive),47
Oc1ccccc1N=Nc1nc(-c2ccccc2)c(-c2ccccc2)[nH]1,52% (inactive),27
Cc1ccc(C(=O)NCC(=O)OCC(=O)c2c(N)n(C)c(=O)n(C)c2=O)s1,14% (inactive),5
CN(C)NC(=S)Nc1ccc2nc(-c3ccccn3)c(-c3ccccn3)nc2c1,11% (inactive),4
Cc1ccc(S(=O)(=O)N2CCCCC2)cc1C(=O)Nc1ncn[nH]1,21% (inactive),7
NNc1nc2sc3c(c2c(=O)[nH]1)CCc1ccccc1-3,55% (inactive),28
Nc1cc2sc(-c3ccc(C(=O)O)cc3)nc2cc1Cl,24% (inactive),49
O=c1oc2ccccc2cc1-c1ccc(O)cc1,60% (inactive),24
Cc1ccc(C)c(/C(O)=C2/C(=O)C(=O)N(CCN3CCOCC3)C2c2ccco2)c1 (configuration not stated),0% (inactive),52
O=C(Oc1ccc2c(c1)OCO2)c1cc2c(s1)CCC2,32% (inactive),27
CCOC(=O)C1=C(O)/C(=C\c2ccc(CNC(=O)C(=O)Nc3ccccc3)o2)N=C1C,24% (inactive),19
CCCCCc1nnc(NC(=O)Cc2cccs2)s1,26% (inactive),8
O=C(Nc1ccccc1[N+](=O)[O-])C1=C(O)CCn2c1nc1ccccc12,20% (inactive),37
O=C1C2C3C=CC(C3)C2C(=O)N1c1cccc2cccnc12 (configuration not stated),4% (inactive),57
C/C(N)=C(/C#N)C(=O)CSc1nnc(-c2ccc(OC(F)F)cc2)o1,20% (inactive),24

Structure (SMILES),inhibition of ligand binding (at 10 µM),"inhibition of ligand binding (binding inhibition, at 0.1 µM) [%]"
Cc1cc(C)c(C(=O)COc2cccnc2[N+](=O)[O-])cc1C,19% (inactive),30
O=C(c1cc2c(s1)CCC2)N1CCN(c2ccccc2)CC1,16% (active),70
O=C(Nc1ccc2nn(-c3ccccc3)nc2c1)c1ccc2c(c1)OCO2,15% (inactive),44
Cc1cnc(C(=O)OCC(=O)c2csc(N3CCCCC3)n2)cn1,17% (inactive),63
Cc1ccc2nc(/C(C#N)=C\c3ccc(N4CCCCC4)c([N+](=O)[O-])c3)[nH]c2c1,55% (inactive),25
Cc1nnc(NC(=O)CSc2nc3c(c(=O)n2CCc2ccccc2)SC(C)C3)s1 (configuration not stated),23% (inactive),61
Cc1cc(=O)[nH]c(SCC(=O)NCc2ccco2)n1,19% (inactive),8
Clc1ccc(Sc2cc(N3CCOCC3)nc(-c3ccccc3)n2)cc1,41% (inactive),25
CCCc1cc(-n2ccnc2)n2c(nc3ccccc32)c1C#N,14% (inactive),50
CCO/C([O-])=N/c1c[n+](N2CCOCC2)no1,0% (inactive),12
CN(C)C(=O)c1ccc2c(c1)C1C3CCC(C3)C1C(c1ccccc1)N2 (configuration not stated),0% (inactive),24
Oc1ccc(/C=C/c2nc(-c3ccccc3O)n(-c3ccccc3)n2)cc1,11% (inactive),58
O=S(=O)(/N=C(/Sc1ccccc1)c1ccccc1)c1ccccc1,0% (inactive),24
CCN1CCN(Cc2c(O)c(Cl)cc3c(C)cc(=O)oc23)CC1,31% (inactive),28
O=C(COC(=O)CC1CCCC1)Nc1cc2c(cc1Cl)C(=O)c1ccccc1C2=O,37% (inactive),24
Cc1ccc(-c2nn(-c3ccccc3)cc2CSC(=N)N)cc1,26% (inactive),39
COC(=O)c1cc(-c2c(C)oc3cc(O)ccc3c2=O)c(C)o1,32% (inactive),50
O=C(Cc1cccs1)Nc1nncs1,33% (inactive),13
